# Reference: article PMC7862700, “An all-to-all approach to the identification of sequence-specific readers for epigenetic DNA modifications on cytosine”
# Columns and labels:
# Assay in all cases: DAPPL (digital affinity profiling via proximity ligation, sequencing); 10 mM Tris-HCl pH 7.5, 50 mM NaCl, 1 mM DTT, 4% glycerol, room temperature, 30 min; GST-TFs on glutathione beads, 16-mer random dsDNA library, 0.1% formaldehyde crosslink after washing; high values mean tight binding
# FEV = molecular target: T1, FEV (Homo sapiens, UniProt Q99581 1-238); conditions: protein: recombinant; tags: N-terminal GST; dsDNA, one strand shown
# T1 sequence: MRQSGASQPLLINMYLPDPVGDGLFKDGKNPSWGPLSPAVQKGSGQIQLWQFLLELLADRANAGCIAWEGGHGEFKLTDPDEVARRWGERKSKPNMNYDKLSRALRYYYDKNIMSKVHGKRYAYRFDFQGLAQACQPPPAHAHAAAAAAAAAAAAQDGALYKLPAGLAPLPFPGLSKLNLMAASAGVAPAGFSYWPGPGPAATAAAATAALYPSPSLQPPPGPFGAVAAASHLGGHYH
# How it was run: (§1)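 GST fusions of human transcription factors were expressed in yeast and captured with glutathione beads. Once given DNA barcodes and pooled alongside a tag-only sample, they were incubated for 30 min at room temperature with 200 nmole of a random double-stranded 16-mer DNA library in Tris/NaCl/DTT/glycerol buffer, then washed, crosslinked (0.1% formaldehyde), proximity-ligated, PCR-amplified and sequenced on an Illumina NextSeq500. The binding signal of each hexamer is its read frequency for a factor divided by its frequency for the tag-only sample.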
# ETV5 = ETV5 (Homo sapiens, UniProt P41161 1-510); conditions: protein: recombinant; tags: N-terminal GST; dsDNA, one strand shown
# How it was run: as §1
# HSF1 = HSF1 (Homo sapiens, UniProt Q00613 1-529); conditions: protein: recombinant; tags: N-terminal GST; chain copies: 3; dsDNA, one strand shown
# How it was run: as §1
# SPIC = molecular target: T2, SPIC (Homo sapiens, UniProt Q8N5J4 1-248); conditions: protein: recombinant; tags: N-terminal GST; dsDNA, one strand shown
# T2 sequence: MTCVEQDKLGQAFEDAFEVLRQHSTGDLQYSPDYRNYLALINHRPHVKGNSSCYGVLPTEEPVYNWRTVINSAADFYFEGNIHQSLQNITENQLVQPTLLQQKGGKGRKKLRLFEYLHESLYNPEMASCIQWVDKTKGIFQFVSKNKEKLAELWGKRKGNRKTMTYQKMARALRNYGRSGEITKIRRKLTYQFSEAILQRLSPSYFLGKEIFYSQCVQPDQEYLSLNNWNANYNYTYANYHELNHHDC
# How it was run: as §1
# ELF4 = ELF4 (Homo sapiens, UniProt Q99607 1-663); conditions: protein: recombinant; tags: N-terminal GST; dsDNA, one strand shown
# How it was run: as §1
# ELK4 = molecular target: T3, ELK4 (Homo sapiens, UniProt P28324-2 1-405); conditions: protein: recombinant; tags: N-terminal GST; dsDNA, one strand shown
# T3 sequence: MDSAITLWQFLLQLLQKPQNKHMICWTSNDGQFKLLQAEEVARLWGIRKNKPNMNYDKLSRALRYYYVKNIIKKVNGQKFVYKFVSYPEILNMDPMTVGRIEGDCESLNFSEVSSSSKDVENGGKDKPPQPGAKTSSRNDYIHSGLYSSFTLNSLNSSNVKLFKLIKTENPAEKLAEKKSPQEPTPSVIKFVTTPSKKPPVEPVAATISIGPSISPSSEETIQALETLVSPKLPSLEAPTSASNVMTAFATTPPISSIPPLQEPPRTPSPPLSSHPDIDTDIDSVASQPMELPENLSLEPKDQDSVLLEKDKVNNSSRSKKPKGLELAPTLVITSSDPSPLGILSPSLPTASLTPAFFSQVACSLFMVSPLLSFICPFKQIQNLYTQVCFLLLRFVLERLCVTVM
# How it was run: as §1
# ETV2 = molecular target: T4, ETV2 (Homo sapiens, UniProt O00321 1-342); conditions: protein: recombinant; tags: N-terminal GST; dsDNA, one strand shown
# T4 sequence: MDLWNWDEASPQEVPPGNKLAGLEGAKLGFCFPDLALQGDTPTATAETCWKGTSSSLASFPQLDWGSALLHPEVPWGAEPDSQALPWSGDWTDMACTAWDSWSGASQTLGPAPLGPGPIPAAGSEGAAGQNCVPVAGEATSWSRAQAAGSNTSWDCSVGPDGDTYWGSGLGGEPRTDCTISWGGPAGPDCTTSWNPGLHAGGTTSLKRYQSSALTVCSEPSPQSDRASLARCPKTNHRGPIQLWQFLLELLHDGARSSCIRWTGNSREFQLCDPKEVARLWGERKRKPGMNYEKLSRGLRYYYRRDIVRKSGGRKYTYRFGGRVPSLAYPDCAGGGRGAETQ
# How it was run: as §1
# ELF3 = molecular target: T5, ELF3 (Homo sapiens, UniProt P78545 1-371); conditions: protein: recombinant; tags: N-terminal GST; dsDNA, one strand shown
# T5 sequence: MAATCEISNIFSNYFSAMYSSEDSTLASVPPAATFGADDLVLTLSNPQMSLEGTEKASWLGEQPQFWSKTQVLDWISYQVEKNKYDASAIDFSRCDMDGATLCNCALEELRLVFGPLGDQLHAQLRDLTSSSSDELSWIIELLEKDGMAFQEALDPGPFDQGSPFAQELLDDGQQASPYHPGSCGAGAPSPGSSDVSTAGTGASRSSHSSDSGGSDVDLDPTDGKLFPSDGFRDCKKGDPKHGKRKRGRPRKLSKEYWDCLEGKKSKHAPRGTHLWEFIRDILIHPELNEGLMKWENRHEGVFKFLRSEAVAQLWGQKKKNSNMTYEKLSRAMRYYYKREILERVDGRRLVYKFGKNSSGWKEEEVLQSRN
# How it was run: as §1
# CRX = CRX (Homo sapiens, UniProt O43186 1-299); conditions: protein: recombinant; tags: N-terminal GST; dsDNA, one strand shown
# How it was run: as §1
# ETV1 = ETV1 (Homo sapiens, UniProt P50549 1-477); conditions: protein: recombinant; tags: N-terminal GST; dsDNA, one strand shown
# How it was run: as §1
# ERF = molecular target: T6, ERF (Homo sapiens, UniProt P50548 1-548); conditions: protein: recombinant; tags: N-terminal GST; dsDNA, one strand shown
# T6 sequence: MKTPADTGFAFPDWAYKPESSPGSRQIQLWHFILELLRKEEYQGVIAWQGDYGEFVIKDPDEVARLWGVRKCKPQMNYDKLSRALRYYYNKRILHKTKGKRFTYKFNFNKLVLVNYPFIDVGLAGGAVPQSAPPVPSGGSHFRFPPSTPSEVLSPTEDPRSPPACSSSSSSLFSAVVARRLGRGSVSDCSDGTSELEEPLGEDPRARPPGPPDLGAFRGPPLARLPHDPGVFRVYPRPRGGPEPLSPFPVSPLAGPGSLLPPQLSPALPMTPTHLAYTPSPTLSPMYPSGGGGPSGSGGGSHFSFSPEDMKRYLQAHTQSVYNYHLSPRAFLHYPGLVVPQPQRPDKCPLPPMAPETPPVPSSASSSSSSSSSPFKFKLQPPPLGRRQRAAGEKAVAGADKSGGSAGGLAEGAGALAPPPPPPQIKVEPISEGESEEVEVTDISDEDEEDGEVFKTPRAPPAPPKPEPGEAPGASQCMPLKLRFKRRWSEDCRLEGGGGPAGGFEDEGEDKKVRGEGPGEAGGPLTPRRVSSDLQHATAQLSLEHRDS
# How it was run: as §1
# ETV3L = molecular target: T7, ETV3L (Homo sapiens, UniProt Q6ZN32 1-361); conditions: protein: recombinant; tags: N-terminal GST; dsDNA, one strand shown
# T7 sequence: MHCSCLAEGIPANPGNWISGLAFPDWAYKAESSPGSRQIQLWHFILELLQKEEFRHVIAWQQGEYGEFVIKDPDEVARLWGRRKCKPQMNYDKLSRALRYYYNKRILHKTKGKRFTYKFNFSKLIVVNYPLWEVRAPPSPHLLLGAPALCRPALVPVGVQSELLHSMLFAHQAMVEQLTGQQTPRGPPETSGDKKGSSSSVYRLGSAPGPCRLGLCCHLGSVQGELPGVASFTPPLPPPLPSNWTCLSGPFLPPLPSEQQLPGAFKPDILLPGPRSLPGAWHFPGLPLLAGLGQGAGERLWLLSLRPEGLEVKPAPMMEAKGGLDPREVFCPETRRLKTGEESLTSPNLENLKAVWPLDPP
# How it was run: as §1
# ETS2 = molecular target: T8, ETS2 (Homo sapiens, UniProt P15036 1-469); conditions: protein: recombinant; tags: N-terminal GST; dsDNA, one strand shown
# T8 sequence: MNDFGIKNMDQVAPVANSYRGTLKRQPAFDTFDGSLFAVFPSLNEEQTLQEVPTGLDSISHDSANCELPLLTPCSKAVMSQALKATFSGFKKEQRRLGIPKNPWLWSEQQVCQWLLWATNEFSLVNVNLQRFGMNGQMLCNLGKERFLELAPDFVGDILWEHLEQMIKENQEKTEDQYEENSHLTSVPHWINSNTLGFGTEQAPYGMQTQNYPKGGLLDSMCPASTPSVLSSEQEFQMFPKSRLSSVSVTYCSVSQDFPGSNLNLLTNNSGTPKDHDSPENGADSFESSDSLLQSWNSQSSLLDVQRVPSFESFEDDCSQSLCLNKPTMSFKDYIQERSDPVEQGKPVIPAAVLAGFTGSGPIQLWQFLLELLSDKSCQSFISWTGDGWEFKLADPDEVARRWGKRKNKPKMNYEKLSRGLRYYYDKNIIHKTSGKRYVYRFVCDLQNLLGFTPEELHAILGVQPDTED
# How it was run: as §1
# SPDEF = molecular target: T9, SPDEF (Homo sapiens, UniProt O95238 1-335); conditions: protein: recombinant; tags: N-terminal GST; dsDNA, one strand shown
# T9 sequence: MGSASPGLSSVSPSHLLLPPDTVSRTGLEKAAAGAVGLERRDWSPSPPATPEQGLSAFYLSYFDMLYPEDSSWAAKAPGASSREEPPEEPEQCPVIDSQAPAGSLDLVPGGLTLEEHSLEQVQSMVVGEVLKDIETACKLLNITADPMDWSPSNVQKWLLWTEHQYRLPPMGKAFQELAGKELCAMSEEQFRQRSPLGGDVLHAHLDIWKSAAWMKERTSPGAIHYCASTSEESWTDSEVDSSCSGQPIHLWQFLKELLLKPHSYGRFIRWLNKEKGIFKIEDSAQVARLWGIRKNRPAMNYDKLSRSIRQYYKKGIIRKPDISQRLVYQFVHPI
# How it was run: as §1
# ETV7 = molecular target: T10, ETV7 (Homo sapiens, UniProt Q9Y603 1-341); conditions: protein: recombinant; tags: N-terminal GST; dsDNA, one strand shown
# T10 sequence: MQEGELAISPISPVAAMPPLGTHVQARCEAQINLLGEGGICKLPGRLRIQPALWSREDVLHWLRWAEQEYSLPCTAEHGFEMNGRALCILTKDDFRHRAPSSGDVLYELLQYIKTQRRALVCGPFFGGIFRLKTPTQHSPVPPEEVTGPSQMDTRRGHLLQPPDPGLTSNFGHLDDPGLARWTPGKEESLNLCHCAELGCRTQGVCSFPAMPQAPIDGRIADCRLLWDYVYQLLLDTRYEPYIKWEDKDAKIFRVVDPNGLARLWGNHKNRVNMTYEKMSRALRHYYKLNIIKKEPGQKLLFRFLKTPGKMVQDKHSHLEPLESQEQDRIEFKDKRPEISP
# How it was run: as §1
# ELF5 = molecular target: T11, ELF5 (Homo sapiens, UniProt Q9UKW6-2 1-255); conditions: protein: recombinant; tags: N-terminal GST; dsDNA, one strand shown
# T11 sequence: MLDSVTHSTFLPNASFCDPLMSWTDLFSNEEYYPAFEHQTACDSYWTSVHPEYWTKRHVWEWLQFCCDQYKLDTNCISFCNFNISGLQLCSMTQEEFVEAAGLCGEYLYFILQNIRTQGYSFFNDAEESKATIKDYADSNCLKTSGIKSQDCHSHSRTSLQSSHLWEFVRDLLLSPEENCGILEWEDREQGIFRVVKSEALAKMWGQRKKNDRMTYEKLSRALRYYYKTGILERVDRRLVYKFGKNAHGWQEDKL
# How it was run: as §1
# ETV3 = molecular target: T12, ETV3 (Homo sapiens, UniProt P41162-2 1-143); conditions: protein: recombinant; tags: N-terminal GST; dsDNA, one strand shown
# T12 sequence: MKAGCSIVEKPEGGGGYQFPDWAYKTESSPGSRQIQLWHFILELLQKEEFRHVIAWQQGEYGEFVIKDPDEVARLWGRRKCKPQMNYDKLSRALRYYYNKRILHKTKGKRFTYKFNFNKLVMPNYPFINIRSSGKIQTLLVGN
# How it was run: as §1
# ETV6 = ETV6 (Homo sapiens, UniProt P41212 1-452); conditions: protein: recombinant; tags: N-terminal GST; dsDNA, one strand shown
# How it was run: as §1
# Sequence of HSF1 (Q00613 whole entry): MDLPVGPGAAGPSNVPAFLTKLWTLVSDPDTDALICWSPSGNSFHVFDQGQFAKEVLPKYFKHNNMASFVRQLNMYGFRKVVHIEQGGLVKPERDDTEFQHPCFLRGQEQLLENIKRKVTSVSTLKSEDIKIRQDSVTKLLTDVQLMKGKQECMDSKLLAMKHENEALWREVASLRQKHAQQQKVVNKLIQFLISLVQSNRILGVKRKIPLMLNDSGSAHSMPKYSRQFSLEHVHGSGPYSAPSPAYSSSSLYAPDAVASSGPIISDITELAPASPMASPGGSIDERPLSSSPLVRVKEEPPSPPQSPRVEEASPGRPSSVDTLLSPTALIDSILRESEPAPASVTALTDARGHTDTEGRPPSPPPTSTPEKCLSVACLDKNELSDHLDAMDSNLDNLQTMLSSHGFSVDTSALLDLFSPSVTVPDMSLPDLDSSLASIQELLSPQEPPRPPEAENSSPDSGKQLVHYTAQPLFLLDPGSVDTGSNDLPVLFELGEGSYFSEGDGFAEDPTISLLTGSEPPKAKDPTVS
# Sequence of CRX (O43186 whole entry): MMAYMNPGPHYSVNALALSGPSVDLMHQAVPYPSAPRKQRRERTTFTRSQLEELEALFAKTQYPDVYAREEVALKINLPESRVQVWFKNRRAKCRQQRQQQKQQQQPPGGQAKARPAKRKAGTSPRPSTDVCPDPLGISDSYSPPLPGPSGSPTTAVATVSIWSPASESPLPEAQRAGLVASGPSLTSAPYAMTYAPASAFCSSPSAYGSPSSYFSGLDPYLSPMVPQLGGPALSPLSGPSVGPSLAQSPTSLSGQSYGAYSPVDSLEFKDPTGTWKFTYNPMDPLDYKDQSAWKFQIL
# Sequence of ETV6 (P41212 whole entry): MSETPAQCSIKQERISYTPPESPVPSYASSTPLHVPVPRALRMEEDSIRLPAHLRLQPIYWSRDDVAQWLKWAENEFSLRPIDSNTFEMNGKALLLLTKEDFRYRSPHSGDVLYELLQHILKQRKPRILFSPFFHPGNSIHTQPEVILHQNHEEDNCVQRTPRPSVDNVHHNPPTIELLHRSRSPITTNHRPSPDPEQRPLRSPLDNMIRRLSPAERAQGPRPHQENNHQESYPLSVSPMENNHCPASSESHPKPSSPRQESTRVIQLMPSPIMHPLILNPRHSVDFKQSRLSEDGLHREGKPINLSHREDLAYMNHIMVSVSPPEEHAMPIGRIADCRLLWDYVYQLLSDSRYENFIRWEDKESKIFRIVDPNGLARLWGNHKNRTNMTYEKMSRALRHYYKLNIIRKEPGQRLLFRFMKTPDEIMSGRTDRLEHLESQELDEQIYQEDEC
# Sequence of ETV1 (P50549 whole entry): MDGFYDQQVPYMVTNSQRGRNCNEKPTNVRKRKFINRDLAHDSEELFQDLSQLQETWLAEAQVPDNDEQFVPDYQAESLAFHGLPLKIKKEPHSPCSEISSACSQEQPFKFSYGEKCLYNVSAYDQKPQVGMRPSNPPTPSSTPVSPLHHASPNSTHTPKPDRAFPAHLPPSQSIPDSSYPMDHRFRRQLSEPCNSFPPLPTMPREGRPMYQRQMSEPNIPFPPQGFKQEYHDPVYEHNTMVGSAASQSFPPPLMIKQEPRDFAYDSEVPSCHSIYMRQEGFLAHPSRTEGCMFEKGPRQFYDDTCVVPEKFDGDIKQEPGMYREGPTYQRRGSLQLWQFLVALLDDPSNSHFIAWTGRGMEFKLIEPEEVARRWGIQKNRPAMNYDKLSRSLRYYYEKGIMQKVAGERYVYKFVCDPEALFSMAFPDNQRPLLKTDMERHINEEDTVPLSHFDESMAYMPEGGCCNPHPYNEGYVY
# Sequence of ETV5 (P41161 whole entry): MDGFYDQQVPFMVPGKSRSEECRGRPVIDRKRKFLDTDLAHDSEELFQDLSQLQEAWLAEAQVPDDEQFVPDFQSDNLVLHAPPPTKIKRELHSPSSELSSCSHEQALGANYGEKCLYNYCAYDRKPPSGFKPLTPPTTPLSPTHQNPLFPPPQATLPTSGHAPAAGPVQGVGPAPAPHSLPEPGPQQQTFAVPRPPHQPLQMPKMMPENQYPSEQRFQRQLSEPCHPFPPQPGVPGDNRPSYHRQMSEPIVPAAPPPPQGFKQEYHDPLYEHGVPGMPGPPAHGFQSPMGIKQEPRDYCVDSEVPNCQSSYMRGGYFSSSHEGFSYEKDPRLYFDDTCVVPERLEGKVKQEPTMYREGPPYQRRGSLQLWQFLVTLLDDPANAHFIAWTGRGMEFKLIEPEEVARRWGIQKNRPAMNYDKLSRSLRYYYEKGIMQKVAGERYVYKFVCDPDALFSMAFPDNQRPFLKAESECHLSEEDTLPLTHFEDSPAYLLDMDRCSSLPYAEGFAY
# Sequence of ELF4 (Q99607 whole entry): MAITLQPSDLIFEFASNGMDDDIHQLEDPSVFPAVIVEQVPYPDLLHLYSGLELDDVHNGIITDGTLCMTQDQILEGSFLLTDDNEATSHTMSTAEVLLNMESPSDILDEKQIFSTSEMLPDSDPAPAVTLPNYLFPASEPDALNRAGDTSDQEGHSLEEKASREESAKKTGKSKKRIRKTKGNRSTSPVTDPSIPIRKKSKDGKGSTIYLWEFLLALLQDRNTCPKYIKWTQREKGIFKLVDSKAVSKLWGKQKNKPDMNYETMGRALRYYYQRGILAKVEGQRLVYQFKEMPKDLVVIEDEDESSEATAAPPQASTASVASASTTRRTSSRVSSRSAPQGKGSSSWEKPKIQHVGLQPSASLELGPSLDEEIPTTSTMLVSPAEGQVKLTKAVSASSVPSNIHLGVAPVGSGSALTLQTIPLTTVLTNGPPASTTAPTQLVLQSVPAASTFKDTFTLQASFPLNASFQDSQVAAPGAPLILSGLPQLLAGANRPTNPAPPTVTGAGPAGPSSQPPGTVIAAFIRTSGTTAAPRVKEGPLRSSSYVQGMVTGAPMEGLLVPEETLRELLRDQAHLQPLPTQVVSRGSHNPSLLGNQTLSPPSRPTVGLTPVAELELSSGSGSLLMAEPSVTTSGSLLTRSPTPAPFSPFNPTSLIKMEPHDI
sequence,measurement,setting,value
ACGATT,binding signal,FEV,"1.28 fold enrichment (6-mer frequency, TF over GST control)"
same,binding signal,ETV5,"1.36 fold enrichment (6-mer frequency, TF over GST control)"
same,binding signal,HSF1,"1.69 fold enrichment (6-mer frequency, TF over GST control)"
same,binding signal,SPIC,"1.39 fold enrichment (6-mer frequency, TF over GST control)"
same,binding signal,ELF4,"1.39 fold enrichment (6-mer frequency, TF over GST control)"
same,binding signal,ELK4,"1.43 fold enrichment (6-mer frequency, TF over GST control)"
same,binding signal,ETV2,"1.24 fold enrichment (6-mer frequency, TF over GST control)"
same,binding signal,ELF3,"1.31 fold enrichment (6-mer frequency, TF over GST control)"
same,binding signal,CRX,"1.99 fold enrichment (6-mer frequency, TF over GST control)"
same,binding signal,ETV1,"1.31 fold enrichment (6-mer frequency, TF over GST control)"
same,binding signal,ERF,"1.4 fold enrichment (6-mer frequency, TF over GST control)"
same,binding signal,ETV3L,"1.28 fold enrichment (6-mer frequency, TF over GST control)"
same,binding signal,ETS2,"1.26 fold enrichment (6-mer frequency, TF over GST control)"
same,binding signal,SPDEF,"1.27 fold enrichment (6-mer frequency, TF over GST control)"
same,binding signal,ETV7,"1.28 fold enrichment (6-mer frequency, TF over GST control)"
same,binding signal,ELF5,"1.24 fold enrichment (6-mer frequency, TF over GST control)"
same,binding signal,ETV3,"1.32 fold enrichment (6-mer frequency, TF over GST control)"
same,binding signal,ETV6,"1.31 fold enrichment (6-mer frequency, TF over GST control)"
